# Exocytosis inh: lytic granule exocytosis inhibition | inhibition, % at 10 µM | TALL-104 LAMP-1 surface exposure, flow cytometry; cells stimulated with thapsigargin and PMA | actives 0.66% (n = 360,000);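 active means inhibition above about 55%, limit read from the data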
# MEX-5 binding: C. elegans MEX-5 TCR-2 RNA binding activity | Q9XUB2 | MEX-5/FITC-TCR2 RNA binding, fluorescence polarization; hits give low values | activity score (negative = inhibition of binding), % at 10 µM | actives 0.38% (n = 300,000) | AID 1832;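 active means inhibition past about -25% in most replicates, and total fluorescence under double the plate's negative control median, limit read from the data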
# V-ATPase pH: alters yeast V-ATPase proton transport. S. cerevisiae, pHLuorin cytosolic pH fluorescence. response, % at 10 µM. actives 0.37% (n = 350,000). AID 504577; in the data active means response mostly above about 7.3%, no sharp cut-off; inactive means mostly below about 5.4%; further: actives read high
# m5-HT2A agonist: activates the mouse 5-HT2A serotonin receptor | actives 0.66% (n = 360,000) | CHO-K1 mHTR2A beta-arrestin complementation, luminescence; percent of 30 µM serotonin response | activation, % at 7.6 µM | P35363;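 active means activation above a run cutoff, the mean activation of all tested compounds plus 3 SD, cut at about 14% in these data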
# JMJD2C inh: human JMJD2C demethylase inhibition; AID 2099; actives 0.069% (n = 330,000); GST-JMJD2C(1-420) H3K9me3 demethylation, DELFIA europium; inhibition, % at 2.35 µM;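 active means more than half of a compound's replicate wells show inhibition beyond 50%, single wells judged on their own value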;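 further: signal counts dimethyl H3K9 product captured on neutravidin plate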
# Target sequence (Q9H3R0 1-420 limits assumed): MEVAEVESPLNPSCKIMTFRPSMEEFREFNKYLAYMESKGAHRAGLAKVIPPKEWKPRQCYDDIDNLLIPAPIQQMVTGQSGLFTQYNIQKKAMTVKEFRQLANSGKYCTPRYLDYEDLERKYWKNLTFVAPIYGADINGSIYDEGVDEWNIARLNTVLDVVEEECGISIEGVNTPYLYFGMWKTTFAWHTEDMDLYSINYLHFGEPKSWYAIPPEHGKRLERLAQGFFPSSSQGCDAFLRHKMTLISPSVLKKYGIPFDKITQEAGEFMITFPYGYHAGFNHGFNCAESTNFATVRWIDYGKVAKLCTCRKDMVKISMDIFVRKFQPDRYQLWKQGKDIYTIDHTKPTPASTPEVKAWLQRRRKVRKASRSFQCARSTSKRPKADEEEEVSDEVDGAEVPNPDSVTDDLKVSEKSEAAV
# VLA-4 inh: inhibition in a human VLA-4 binding assay | P13612 | VLA-4 expressing cells, ligand binding flow cytometry | inhibition, % (about 7 µM as worked out from the volumes in the protocol) | actives 0.2% (n = 330,000); in the data active means inhibition above about 50%
# Hits are given with their value; 0 = inactive; - = no result given. This is a sample that favours compounds with a hit; in the whole collection about 2.2% have one here.
SMILES,Exocytosis inh,MEX-5 binding,V-ATPase pH,m5-HT2A agonist,JMJD2C inh,VLA-4 inh
Cc1ccc(Cc2c(C3CCCCC3)nc3ccc(Cl)cn23)cc1,0,-,-,0,-,-
O=C(c1ccco1)N1CCN(Cc2c(F)cccc2Cl)CC1,0,0,0,0,0,0
O=[N+]([O-])c1cccc(-c2cn3nc(-c4ccccc4)c(-c4ccccc4)nc3n2)c1,0,-44,0,0,0,0
CC1=C(C(=O)OCc2ccccc2)C(/C=C/c2ccccc2)NC(=S)N1 (centres undefined),0,0,0,0,0,0
Cc1cc(=O)n2[nH]c(=O)c(N=Nc3ccccc3)c2[nH]1,0,-81.7,0,0,0,0
O=C(NC1CCCCC1)C(c1cccs1)N(C(=O)c1ccccn1)c1ccccc1 (centres undefined),0,0,0,0,0,0
Cc1ccc(-c2cc(C(=O)N3CCCc4ccccc43)c3ccccc3n2)cc1,0,0,0,0,0,0
CCN1C(=O)/C(=C/c2ccc(C)o2)N(C)C1=S,58,0,0,0,0,0
COc1ccccc1N(C(C)=O)C1=C(Cl)C(=O)c2ccccc2C1=O,60,-,0,0,-,-
CCN1C(=O)/C(=C/c2cnn(CC)c2C)SC1=S,0,0,0,0,0,0
CCOc1ccc(C2/C(=C(/O)c3ccc4c(c3)CC(C)O4)C(=O)C(=O)N2CC2CCCO2)cc1 (centres undefined),0,0,0,0,0,0
CCSc1nc2cc(OC)c(OC)cc2c(=O)n1CCc1ccccc1,0,0,0,0,0,0
CC(C)(C)c1cc(C(=O)N2CCc3ccccc32)ccn1,0,0,16.9,0,0,0
O=C1[C@H]2[C@@H](c3ccc(F)cc3)N3C(=O)N(c4ccc(Br)cc4)C(=O)[C@@]3(Cc3ccc(Cl)cc3)[C@H]2C(=O)N1C1CCCCC1,0,0,11.8,0,0,0
Oc1[nH]c(N=C2N=c3ccccc3=N2)c2ccccc12,0,-37.5,0,0,0,0
CC(C)C[C@@H](CSc1ccc(Br)cc1)N1CCN(CC(C)C)CCC1=O,0,0,0,0,0,-
OC(C#Cc1ccccn1)c1cccs1 (centres undefined),0,-34.8,0,0,0,0
O=C(NN1C(=O)c2ccccc2NC1c1ccccn1)c1ccc([N+](=O)[O-])cc1 (centres undefined),0,-44,0,0,0,0
Cc1ccc2nc(SCC(=O)Nc3nonc3C)[nH]c2c1,0,0,0,0,0,0
C[C@@H](NC(=O)c1nc[nH]c1C(=O)NCc1ccc(CNC(=O)OC(C)(C)C)cc1)c1ccccc1,0,-,0,0,0,0
Cn1c(-c2ccc(Cl)nc2)nc2ccccc21,0,0,0,0,0,0
Cc1nn(-c2ccc(F)cc2)c(Cl)c1C(=O)N(C)CC(=O)Nc1cccc(F)c1,0,0,0,0,0,0
O=c1c(O[C@H]2O[C@@H](CO)[C@H](O)[C@@H](O)[C@@H]2O)c(-c2ccc(O)cc2)oc2cc(O)cc(O)c12,68,-,0,0,0,0
CCN(c1ccccc1)S(=O)(=O)c1ccc(C(=O)NCC(=O)Nc2ccc(F)c(F)c2F)cc1,0,-,0,0,0,0
Cc1cc(=O)n2nc(N3CCCC(C(=O)NCc4ccccc4Cl)C3)sc2n1 (centres undefined),0,-,0,0,0,0
SMILES,Exocytosis inh,MEX-5 binding,V-ATPase pH,m5-HT2A agonist,JMJD2C inh,VLA-4 inh
O=C(Nc1nc(-c2cccc3ccccc23)cs1)c1ccc2c(c1)S(=O)(=O)c1ccccc1C2=O,0,0,20.7,0,0,0
CN(C)C(=O)N1CCN(C(=O)c2ccco2)CC1,0,0,0,0,0,0
O=C1N=C(N2C=CC(=C3C=CNC=C3)C=C2)/C(=C/N=NC(=O)c2ccccc2O)S1,0,-46,0,0,0,0
OCCCNc1ncnc2c1ncn2[C@H]1CN(Cc2ccncc2)C[C@@H](CO)O1,0,-,-,0,-,-
CCN(CC)CCN1C(=O)C(=O)/C(=C(/O)c2ccc3c(c2)CC(C)O3)C1c1ccc(OC)cc1 (centres undefined),92.1,0,0,0,0,0
Nn1c(SC/C=C/c2ccccc2)nnc1-c1ccco1,0,0,18.2,0,0,0
O=C(N/N=C/C=C/c1ccc([N+](=O)[O-])cc1)c1cccs1,0,-72,0,0,0,0
Cc1ccc2nc(N(CCN(C)C)C(=O)/C=C/c3cccs3)sc2c1,56,-,0,0,0,0
CC1=Nc2cccc3cccc(c23)N1C,0,-28.6,0,0,0,0
O=C1CSC(=S)N1/N=C/c1cc(Br)c(O)c(Br)c1,0,-32.8,0,0,0,0
COc1cccc(/C=N/N2CCOCC2)c1O,0,0,0,0,0,0
O=C1CC(N2CCC(Cc3ccccc3)CC2)C(=O)N1CCc1ccccc1 (centres undefined),0,0,10,0,0,0
